The source made the active and inactive calls. The rule behind the calls is not given here.
The molecules below were run against Pantothenate synthetase (Mycobacterium tuberculosis (strain ATCC 25618 / H37Rv)) (UniProt P9WIL5) (assay: Recombinant Mtb pantothenate synthetase (PanC) inhibitors, coupled enzyme, confirmatory (AID 375;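 note: 0% = full reaction with vehicle and 100% = no enzyme background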)). Conditions: coupled enzyme assay; at 10 µM, active compounds read high.
Chain of Pantothenate synthetase (Mycobacterium tuberculosis (strain ATCC 25618 / H37Rv)) (P9WIL5 whole entry, looked up): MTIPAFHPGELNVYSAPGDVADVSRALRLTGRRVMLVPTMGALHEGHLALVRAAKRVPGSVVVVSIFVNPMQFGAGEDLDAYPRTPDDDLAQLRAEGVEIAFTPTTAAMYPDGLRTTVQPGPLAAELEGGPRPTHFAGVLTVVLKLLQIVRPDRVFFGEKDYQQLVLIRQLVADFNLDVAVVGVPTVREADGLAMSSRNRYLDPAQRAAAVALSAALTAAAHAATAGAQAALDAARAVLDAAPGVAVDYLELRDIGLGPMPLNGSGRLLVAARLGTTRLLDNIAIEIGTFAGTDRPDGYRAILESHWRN
In the case of `Cc1nc2ccccc2c(=O)n1NC(=O)c1ccc(F)cc1Cl`, the inhibition is reported as 5% (inactive). For `CCOc1nc(OCC)nc(N2CCC(C)CC2)n1`, the inhibition was 0% (inactive). In the case of `Cc1ccc(NC(=O)c2cc(-c3ccc(C)o3)nc3ccccc23)nc1`, the inhibition is reported as 0% (inactive). With `Nc1ncnc2nc(SCCN3CCCCC3)[nH]c12` the inhibition was 4% (inactive). For `Brc1ccc(C2=Nn3c(nnc3-c3ccncc3)SC2)cc1`, the inhibition was 0% (inactive). For `Cc1ccc2cc(CN(CCN3CCCC3)C(=O)Nc3ccc(F)cc3)c(=O)[nH]c2c1C`, the inhibition was 0% (inactive). For `COCC(=O)Nc1cc(OC)ccc1OC`, the inhibition was 3% (inactive). `O=c1/c(=C/c2ccco2)sc2nc(-c3ccccc3Br)nn12` was tested, and the inhibition was 0% (inactive). `Cc1ccc(C)c(-n2c(CNC(=O)c3ccco3)nnc2SCC(=O)Nc2nnc(C)s2)c1` was tested, and the inhibition was 0% (inactive). With `Cc1nc2ccccc2c(=O)n1CC(=O)N1CCOCC1` the inhibition was 2% (inactive). For `O=C1NC(c2ccco2)Nc2ccccc21` (stereo not given), the inhibition was 0% (inactive). In the case of `CNC(=O)c1nnn(Cc2ccccc2)c1NC(C)=O`, the inhibition is reported as 2% (inactive). For `CSc1nsc(SCC(=O)N2CCc3ccccc32)n1`, the inhibition was 8% (inactive). In the case of `CC(=O)N1CCc2cc(S(=O)(=O)CCC(=O)N3CCN(C(=O)c4ccco4)CC3)ccc21`, the inhibition is reported as 6% (inactive). With `COc1ccc(-n2ncc3c(=O)n(CC(=O)OCc4ccccc4)cnc32)cc1` the inhibition was 0% (inactive). With `O=C(CCc1nc2ccccc2s1)OCC(=O)N1CCN(C(=O)c2ccco2)CC1` the inhibition was 4% (inactive). `O=C(CCN1C(=O)COc2ccccc21)NCCN1CCN(c2cccc(Cl)c2)CC1` was tested, and the inhibition was 0% (inactive). For `CCNC(=O)N(C)c1nncnc1C(=O)NC`, the inhibition was 0% (inactive). For `O=P1(O)C=C(c2ccccc2)NC(c2ccccc2)=C1`, the inhibition was 0% (inactive). For `CC(C)N1C(=O)C2C(C(=O)NC3CCCCC3)C3C=CC2(O3)C1C(=O)NC1CCCC1` (stereo not given), the inhibition was 0% (inactive). `COCCN1CCN(c2c(C)c(C)nc3cc(-c4cccc(OC)c4)nn23)CC1` was tested, and the inhibition was 0% (inactive). In the case of `CCCOC(=O)CSc1nc(N)c(C#N)c(CC)c1C#N`, the inhibition is reported as 8% (inactive). `COc1ccc(-c2noc(-c3ccccc3C(=O)NCc3ccco3)n2)cc1` was tested, and the inhibition was 3% (inactive). `Cc1nn(-c2nc3ccccc3s2)c(C)c1Oc1ccccc1O` was tested, and the inhibition was 2% (inactive). For `Cc1ccc(-c2csc3ncn(-n4c(C)ccc4C)c(=O)c23)o1`, the inhibition was 0% (inactive). `O=C1C(Cl)=C(NCC2CCCO2)C(=O)N1CCc1ccccc1` (stereo not given) was tested, and the inhibition was 0% (inactive). With `Cn1c(Cc2csc(N)n2)nnc1SCC(=O)NCc1ccccc1` the inhibition was 3% (inactive). `c1ccc2c(c1)[nH]c1c(N3CCC4(CC3)OCCO4)ncnc12` was tested, and the inhibition was 0% (inactive). For `CCOc1ccc(S(=O)(=O)N2CCN(c3ccc(C)cc3C)CC2)cc1`, the inhibition was 0% (inactive). `COc1ccc(NC(=O)CSc2nc(C)cc(C(F)(F)F)n2)cc1` was tested, and the inhibition was 0% (inactive). For `CCN(CC)C(=O)CSc1nnc(-c2cc(OC)cc(OC)c2)o1`, the inhibition was 0% (inactive). With `CC(=O)CCc1c(C)[nH]c2ccccc2c1=O` the inhibition was 1% (inactive). With `Cc1ccc(C)c(/C(O)=C2\C(=O)C(=O)N(CCCN3CCOCC3)C2c2cccnc2)c1` (stereo not given) the inhibition was 2% (inactive). With `COc1ccc(OC)c(N(CC(=O)N2CCN(c3cc(Cl)ccc3C)CC2)S(C)(=O)=O)c1` the inhibition was 2% (inactive). `CN(CCNS(=O)(=O)c1ccc2c(c1)oc(=O)n2C)Cc1ccccc1` was tested, and the inhibition was 0% (inactive). For `CCc1cc(C)cc(OCCNC(=O)c2ncn[nH]2)c1`, the inhibition was 7% (inactive). `Oc1ccc(-c2n[nH]c(=S)n2Cc2ccccc2)cc1` was tested, and the inhibition was 0% (inactive). With `Cc1cc(NC(=O)C2CCCC2)nc2c1c(=O)oc1ccccc12` the inhibition was 12% (inactive). For `COC(=O)Nc1ccc(S(=O)(=O)N2CCCCCC2)cc1`, the inhibition was 0% (inactive). `CCOC(=O)N1CCN(c2cc(=O)n(-c3ccccc3Cl)c(=O)[nH]2)CC1` was tested, and the inhibition was 0% (inactive).
